In PubChem BioAssay AID771 (SRMLSC, 2007):
“And” between values parts separate entries of the source, which are not always exact repeats. Equal entries are not always repeated. In all, about 3,300 compounds went through this assay and about 55 (2%) were called active.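 Rule for the calls: active = growth inhibition above 90%, meaning viable cell count by imaging cut by more than 90% versus vehicle controls; inactive = growth inhibition below 90%.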 The list comes from a sample in which actives are over-represented; it also holds similar structures and randomly drawn compounds. The source holds several records for some structures; these can differ, active in one and inactive in another.

Assay: HT29 colon tumor cell growth inhibition, primary screen, imaging, high content imaging, 48 h, CellTiter-Glo (AID 771);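 for condensed nuclei: condensed means Hoechst nuclear area under control median minus 1.5 SD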
Conditions: HCS imaging cell count, at 10 µM, stronger effect = higher value; for condensed nuclei: measured here: percent cells with condensed nuclei
[1] = measured here: ATP CellTiter-Glo viability inhibition

SMILES | growth inhibition | growth inhibition [1] | condensed nuclei
C=CCOC(=O)C1=C(C)NC(SCC(=O)Nc2ccc(C)c(Cl)c2)=C(C#N)C1c1ccco1 (stereo unspecified) | 91.3% (active) | 45.8% | 8.14%
CC(=O)c1ccc(O)c(CO)c1 | -13.1% (inactive) | -11.8% | 2.86%
O=C(NCCN1CCCCC1)/C(=N\O)c1ccccc1 | -0.27% (inactive) | -18.5% | 1.08%
CCN(CC)c1ccc(-c2nn3c(-c4cccnc4)nnc3s2)cc1 | 90.1% (active) | 75% | 4.92%
N#CC1=C(SCC(=O)c2ccccc2)NC2=C(C(=O)CCC2)C1c1ccco1 (stereo unspecified) | 94.2% (active) | 71.1% | 25.7%
Clc1ccc2[nH]c3c(NCCCN4CCOCC4)ncnc3c2c1 | 97.5% (active) | 90% | 33%
COc1ccccc1-n1c(=O)c2c3c(sc2n2c(SC(C)C)nnc12)CCC3 | -4.74% (inactive) | -1.5% | 3.08%
CN(C)CCCN1c2ccccc2Sc2ccc(C(F)(F)F)cc21 | 93.8% (active) |  | 30.8%
CC1(C)Cc2c(c(-c3ccccc3)[nH]c(=O)c2C#N)CS1 | 40.9% (inactive) | 27.6% | 3.57%
CC1=C(C(=O)Nc2ccccc2)C(c2ccncc2)C(C#N)=C(SCC(=O)NC(C)C)N1 (stereo unspecified) | 38.7% (inactive) | 0.29% | 1.77%
COc1cccc(N2CCN(c3ncnc4c3[nH]c3ccccc34)CC2C)c1 (stereo unspecified) | 89.8% (inactive) | 62.2% | 5.36%
CCCCCNC(=O)c1c(N)n(/N=C/c2ccco2)c2nc3ccccc3nc12 | 44.5% (inactive) | 5.72% | 0.77%
CCOc1ccc2nc(SCC(=O)Nc3ncccn3)[nH]c2c1 | -11.5% (inactive) | 0% | 3.9%
CCCCCCCCNC(C)C(O)c1ccc(SC(C)C)cc1 (stereo unspecified) | 99.7% (active) |  | 50%
COC(=O)c1ccccc1OCc1cccc(C)n1 | 39.5% (inactive) | 2.81% | 0.9%
C=C1[C@@H](C)C2[C@H](Cc3ccccc3)NC(=O)[C@]23OC(=O)CC[C@H](O)CCC[C@H](C)C/C=C/[C@H]3[C@@H]1O (stereo partly specified) | 92.4% (active) |  | 18.2%
CC1CN(C2CCN(C(=O)c3ccccc3Cl)CC2)CC(C)O1 (stereo unspecified) | -18.6% (inactive) | -39.5% | 4.01%
COc1cc(-c2nn3c(-c4cccnc4)nnc3s2)cc(OC)c1OC | -10.1% (inactive) | -33.4% | 3%
CN1CCN(CCCN2c3ccccc3Sc3ccc(C(F)(F)F)cc32)CC1 | 99.7% (active) |  | 45.5%
c1ccc(-c2nc(NCC3CCCO3)c3ccccc3n2)nc1 (stereo unspecified) | 16.9% (inactive) | 30.9% | 2.06%
Fc1ccc(-c2cnc[nH]2)cc1 | 7.2% (inactive) | -20.5% | 1.71%

SMILES | growth inhibition | growth inhibition [1] | condensed nuclei
CN(C)CCCN1c2ccccc2Sc2ccccc21 | 40.7% (inactive) |  | 5.02%
OC(CCN1CCCCC1)(c1ccccc1)C1CCCCC1 (stereo unspecified) | 6.78% (inactive) |  | 4.4%
Cc1c(N=Cc2c(O)n(C3CCCCC3)c(=O)[nH]c2=O)c(=O)n(-c2ccccc2)n1C | -40.9% (inactive) | -6.25% | 2.12%
CC(=O)/C=C(\C)NCCNc1c(F)c(F)c(CO)c(F)c1F | 23.4% (inactive) | 0.5% | 1.42%
CCNC(=O)Nn1c(C)nnc1C | -8.98% (inactive) | -2.65% | 1.64%
CCN(CC)CCNC(=O)c1ccccc1N | 25.6% (inactive) | 4.22% | 0.38%
COc1ccc([C@@H]2Sc3ccccc3N(CCN(C)C)C(=O)[C@@H]2OC(C)=O)cc1 | -4.52% (inactive) |  | 2.39%
CC(C)C1Cc2c(C#N)c(N)sc(=S)c2CO1 (stereo unspecified) | -17.8% (inactive) | -10.1% | 3.02%
CCOC(=O)c1ccccc1OCc1cc(/C=N/n2cncn2)ccc1OC | 28.7% (inactive) | 6.4% | 3.97%
C=CCOC(=O)C1=C(C)NC(SCC(=O)N(CC)CC)=C(C#N)C1c1ccco1 (stereo unspecified) | -28.4% (inactive) | -41.1% | 2.96%
CCCc1nc(N2CCOCC2)c(C#N)c2c1CCCC2 | 24% (inactive) | 6.89% | 0.7%
Cc1[nH]c2ccc3c(ncn3CCC#N)c2c1C | 3.78% (inactive) | 2.93% | 1.79%
CN=C1c2cc3c(Br)c(OC)ccc3n2CCN1C | 13.5% (inactive) | 20.4% | 1.37%
CCCCCCn1cc(C(=O)O)c(=O)c2ccccc21 | -27.6% (inactive) | 1.82% | 2.69%
NC(Cc1ccc(Oc2ccc(O)cc2)cc1)C(=O)O (stereo unspecified) | -13.8% (inactive) |  | 5.21%
O=C(O)/C=C/c1ccc(O)c(O)c1 | -1.98% (inactive) |  | 2.21%
CCC1CC2(C)NC(=O)c3c(sc4c3CC(C)(C)OC4)N2C1=O (stereo unspecified) | -1.91% (inactive) | -5.72% | 0.79%
CCN1CCN(c2nc3c(C)cccn3c(=O)c2/C=C(\C#N)S(=O)(=O)c2ccccc2)CC1 | 9.15% (inactive) | 7.42% | 2.58%
C/C(=N/n1cnnc1)c1cccnc1 | -50.9% (inactive) | -4.47% | 2.16%
CCOC(=O)CSc1nc(N(C)C)nc(N(C)C#N)n1 | 27.7% (inactive) | -19.8% | 1.4%
CSc1nc2sc3c(c2c(=O)[nH]1)CCC(C)C3 (stereo unspecified) | 25.4% (inactive) | 10.4% | 2.48%

SMILES | growth inhibition | growth inhibition [1] | condensed nuclei
COC(=O)CN(c1nc(C)c(Br)c(OC)n1)S(=O)(=O)c1ccc(C)cc1 | 28.7% (inactive) | 6.19% | 1.9%
CC(COc1ccccc1)NC(C)C(O)c1ccc(O)cc1 (stereo unspecified) | 22.6% (inactive) |  | 2.89%
CN(C)CCC=C1c2ccccc2CCc2ccccc21 | 28.2% (inactive) |  | 6.45%
CCN(CC)CCNc1ncnc2c1[nH]c1ccc(OC)cc12 | 68.1% (inactive) | 44% | 4.62%
CC(C)Cc1[nH]c(=O)c(C#N)c2c1COC(C)(C)C2 | -9.54% (inactive) | 6.82% | 1.96%
CCCCOc1cc(C(=O)NCCN(CC)CC)c2ccccc2n1 | 2.54% (inactive) and 97.2% (active) |  | 0.87% and 22.7%
OCCNc1ncnc2c1c(-c1ccccc1)c(-c1ccccc1)n2Cc1ccco1 | 37.6% (inactive) | 15.3% | 3.02%
CCCc1nnc(SCc2ccc(OCC)cc2)n1N | 34.1% (inactive) | 0.5% | 1.98%
C(=N\n1cnnc1)/c1cccc(Oc2ccccc2)c1 | -29.2% (inactive) | -4.38% | 2.95%
Cc1ccc(NC(=O)CSC2=C(C#N)C(c3ccco3)C3=C(CCCC3=O)N2)cc1 (stereo unspecified) | 18.9% (inactive) | -18.4% | 2.42%
CNCCCC12CCC(c3ccccc31)c1ccccc12 | 95% (active) |  | 18.3%
CN1CCN(CCCN2c3ccccc3Sc3ccc(Cl)cc32)CC1 | -16.4% (inactive) |  | 1.86%
Cc1ccc2[nH]c3c(NCCN4CCOCC4)ncnc3c2c1 | 45.8% (inactive) | 24.8% | 3.45%
COC(=O)c1ccc(C2NC(C(=O)O)CS2)cc1 (stereo unspecified) | 16% (inactive) | -10.7% | 1.25%
CC(NCCC(c1ccccc1)c1ccccc1)c1ccccc1 (stereo unspecified) | 95.3% (active) |  | 28.3%
CCN1CCc2c(C#N)c(N3CCOCC3)nc(NCc3ccccc3)c2C1 | 21.2% (inactive) | 14.1% | 2.32%
CCN(CC)CCOC(=O)C1(c2ccc(OC)c(OC)c2)CCCC1 | -76.7% (inactive) | -5.14% | 1.64%
Fc1ccc2[nH]c3c(N4CCN(C5CCCCC5)CC4)ncnc3c2c1 | 94% (active) | 85.4% | 10.8%
Cc1cccc(-n2ncc3c(NCc4ccco4)ncnc32)c1 | 90.8% (active) | 68.2% | 5.66%
c1ccc2c(c1)[nH]c1c(N3CCSCC3)ncnc12 | 57.5% (inactive) | 9.84% | 0.5%
Cc1nc(=O)c(-c2ccccc2)c(C)n1-c1ccc(S(N)(=O)=O)cc1 | -25.6% (inactive) | -8.56% | 2.99%

SMILES | growth inhibition | growth inhibition [1] | condensed nuclei
CCCc1[nH]nc2c1C(c1cccc(OC)c1)C(C#N)=C(N)O2 (stereo unspecified) | 55.3% (inactive) | 9.76% | 16.6%
Cc1ccc2[nH]c3c(N4CCN(Cc5ccccc5)CC4)ncnc3c2c1 | 16% (inactive) | -1.83% | 2.02%
Clc1ccc(-n2ncc3c(NCc4cccs4)ncnc32)cc1 | -9.4% (inactive) | -1.37% | 3.73%
Nc1ccc(Cl)cc1/C(=N/O)c1ccccc1 | 33.8% (inactive) | -14.5% | 3.59%
CN(C)CCCN1c2ccccc2Sc2ccc(Cl)cc21 | 92.7% (active) |  | 22.1%
CCOc1ccc(-c2nn3c(-c4ccc(OC)cc4)nnc3s2)cc1 | 10.5% (inactive) | 4.54% | 2.81%
C=CCNc1nc(N2CCOCC2)c(C#N)c2c1CN(C)CC2 | -13.1% (inactive) | -3.95% | 0.96%
CN(C)CCCN1c2ccccc2CCc2ccc(Cl)cc21 | 89.6% (inactive) |  | 39.3%
Cn1cccc1/C=N/n1cnnc1 | 13.3% (inactive) | 0.83% | 11%
Cn1c(=NCC(O)COc2ccccc2)sc2ccccc21 (stereo unspecified) | 25.5% (inactive) | -13.5% | 3.63%
CCOc1ccc(Cn2c(O)cc(=O)[nH]c2=O)cc1 | -7.52% (inactive) | -20.8% | 1.27%
CNCCC=C1c2ccccc2CCc2ccccc21 | 97.6% (active) |  | 32.9%
CNC(=O)Nc1cccc(NC(=O)NC)n1 | 24.6% (inactive) | 6.59% | 0.95%
CCOC(=O)C1=C(C)NC(SCC(=O)Nc2nc(C)cs2)=C(C#N)C1c1cccs1 (stereo unspecified) | 95.4% (active) | 77.6% | 11.1%
COc1cc(/C=C/C(=O)CC(=O)/C=C/c2ccc(O)c(OC)c2)ccc1O | 95.8% (active) |  | 35.4%
COc1ccc(-n2ncc3c(Nc4cccc(C)c4)ncnc32)cc1 | 30.6% (inactive) | -2.53% | 3.63%
N#CC1=C(SCC(=O)c2ccc(Cl)cc2)NC2=C(C(=O)CCC2)C1c1ccco1 (stereo unspecified) | 92.8% (active) | 78.2% | 7.89%
CC(CN1c2ccccc2Sc2ccccc21)N(C)C (stereo unspecified) | 65.5% (inactive) |  | 6.11%
C=CCn1c(N)c(C(=O)OC(C)(C)C)c2nc3ccccc3nc21 | 56.4% (inactive) | 24.8% | 2.73%
